Screens: PubChem, National Center for Advancing Translational Sciences (NCATS)
This is a sample that favours compounds with a hit; in the whole collection about 1.7% have one here.
IDH1 R132H inh – blocks human mutant IDH1 R132H enzyme. O75874. IDH1-R132H enzyme, NADPH consumption, diaphorase/resazurin fluorescence. Potency, µM (highest dose often 76.6 µM), most hits filed as inhibitors. hit rate 0.093% among 390,000. AID 602179; note: nearly all actives have a fitted effect of over 65% in size
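IDH1-R132H (0.5 ug/mL dispensed) in pH 7.5 Tris buffer was preincubated 30 min with compound, then given a substrate mix of 0.016 mM NADPH and 2 mM alpha-KG for 80 min at room temperature; remaining NADPH was read by diaphorase/resazurin fluorescence.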
GLP1R ag – agonists of human GLP-1 receptor. P43220. HEK293 GLP-1R CRE-luciferase, luminescence, 4-6 h; cells express a hypersensitive GLP-1R form. Potency, µM (top dose mostly 45.6 µM), hits mostly activators. hit rate 0.007% among 380,000. AID 624172
GLP1R cytotox – cytotoxicity counter-screen for GLP-1 receptor inverse agonists; hit rate 0.13% among 410,000; HEK293 cAMP-luciferase reporter cells, luminescence, 24 h; Potency, µM (titrated, usually from 38.3 µM), usual class: inhibitors;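 note: loss of luciferase light is scored as toxicity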
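Seeding density was 200 cells/uL; after overnight-length (12 h) culture, 23 nL compounds went on for 24 h at 37 °C. Readout used a luciferase detection reagent, luminescence taken after 12 min at room temperature.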
PTHR1 agonist – agonists of human PTHR1 parathyroid hormone receptor | Q03431 | HEK293 GP2 PTHR1 cells, GloSensor cAMP luminescence, 1 h | Potency, µM (highest dose often 115 µM), most hits filed as activators | hit rate 0.075% among 410,000 | AID 743266; note: nearly all actives have a fitted effect of over 55% in size
Target sequence (Q03431 whole entry, looked up): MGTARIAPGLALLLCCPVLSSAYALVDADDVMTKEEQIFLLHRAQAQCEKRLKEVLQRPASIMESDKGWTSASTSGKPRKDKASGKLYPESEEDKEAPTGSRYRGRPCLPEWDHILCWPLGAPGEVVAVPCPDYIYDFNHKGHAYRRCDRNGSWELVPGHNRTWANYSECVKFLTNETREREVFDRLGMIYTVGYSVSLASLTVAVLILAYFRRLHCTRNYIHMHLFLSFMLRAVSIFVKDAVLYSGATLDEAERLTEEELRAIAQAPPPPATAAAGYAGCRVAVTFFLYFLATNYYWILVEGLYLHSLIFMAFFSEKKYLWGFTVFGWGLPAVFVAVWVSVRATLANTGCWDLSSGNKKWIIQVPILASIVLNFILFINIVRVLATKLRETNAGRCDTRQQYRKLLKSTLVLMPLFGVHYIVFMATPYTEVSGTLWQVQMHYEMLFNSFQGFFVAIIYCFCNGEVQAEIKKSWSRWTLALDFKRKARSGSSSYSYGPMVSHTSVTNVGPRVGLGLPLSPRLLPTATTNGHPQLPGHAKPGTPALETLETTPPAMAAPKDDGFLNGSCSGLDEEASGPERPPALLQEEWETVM
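HEK-293-derived GP2 cells expressing PTHR1 and a GloSensor cAMP reporter, 3,000/well, plated overnight, given luciferin plus IBMX (each 0.5 mM as added) for 1 h at 37 °C, then compound for 1 h at 37 °C. Luminescence was read after 15 min at room temperature.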
GLP-1R inv ag – GLP-1 receptor (human) inverse agonism | Potency, µM (series often up to 38.3 µM), most hits filed as inhibitors | hit rate 1.6% among 410,000 | HEK293 GLP-1R CRE-luciferase, luminescence, 24 h; GLP-1R form is constitutively active | P43220; note: nearly all actives have a fitted effect of over 55% in size
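Stable HEK293 clone (constitutively active GLP-1R + cAMP-response luciferase); 200 cells/uL plated, 12 h pre-culture, compound 24 hr, 37 deg C/5% CO2; detection reagent 12 min RT; luminescence.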
LDHA inh – blocks human lactate dehydrogenase A; P00338; purified LDHA, NADH/diaphorase-resazurin fluorescence; active compounds read low; activity change, % (values are at about 110 or 230 µM); hit rate 0.15% among 480,000; AID 1347041; in the data active = activity change below about -30%; inconclusive = mostly about -25% to -30%
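Enzyme activity of human lactate dehydrogenase 5 (2 nM; 0.06 mM NADH, 0.2 mM pyruvate, 5 min, RT) is measured via a resazurin/diaphorase fluorescence readout of residual NADH.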
IDH1 autofl – autofluorescence interference, mutant IDH1 hit counter-screen; shares compounds with IDH1 R132H inh; Resorufin detection reagent fluorescence interference, cell-free; inhibition of signal, % at 51.2 µM; 750 tested, under 10 active; AID 623980
IDH1 WT – inhibits human wild-type IDH1, mutant selectivity check; shares compounds with IDH1 R132H inh; WT IDH1 enzyme, NADPH diaphorase/resazurin fluorescence; Potency, µM (top dose mostly 115 µM), usual class: inhibitors; hit rate 9% among 750; AID 623995; note: nearly all actives have a fitted effect of over 55% in size
IDH1 R132H conf – inhibits human mutant IDH1 enzyme in cherrypick confirmation | shares compounds with IDH1 R132H inh | IDH1 R132H enzyme, NADPH diaphorase/resazurin fluorescence | Potency, µM (top dose mostly 76.6 µM), actives largely listed as inhibitors | hit rate 83% among 750; note: nearly all actives have a fitted effect of over 50% in size
A number is an active result; – = inactive; ? = inconclusive; · = no result shown; [ ] = another dose, or the depositor's remark. Unless noted, calls come from the whole dose curve; as a rule, active = well fitted curve in the direction sought with a large enough effect; inconclusive = small, poorly fitted or top-dose-only effect, or another doubt; inactive = no such curve, though single readings can be large; an effect the other way counts as inactive or inconclusive.

SMILES	IDH1 R132H inh	GLP1R ag	GLP1R cytotox	PTHR1 agonist	GLP-1R inv ag	LDHA inh	IDH1 autofl	IDH1 WT	IDH1 R132H conf
CCC(C(=O)Nc1nc2c(C)cccc2s1)c1ccccc1 (stereo unspecified)	·	·	·	·	·	–	·	·	·
CCn1c(=O)c2cc(C(=O)N(C)c3cc(C)ccc3C)sc2c2ccccc21	?	–	–	–	–	–	–	–	20µM
CCCn1cc(S(=O)(=O)c2cc(C)ccc2C)c(=O)c2cc(F)c(N3CCCCCC3)cc21	?	·	–	–	–	–	–	–	16µM
C[C@H](CO)N1C[C@H](C)[C@@H](CN(C)Cc2ccc(Cl)c(Cl)c2)Oc2c(NC(=O)C3CCOCC3)cccc2C1=O	–	–	–	–	–	–	·	·	·
C[C@H](CO)N1C[C@H](C)[C@@H](CN(C)Cc2ccc(Cl)c(Cl)c2)Oc2c(NC(=O)C3CC3)cccc2C1=O	?	–	–	–	?	–	–	–	25µM
O=C(NC1CCCC1)C1CCN(C2=NS(=O)(=O)c3ccccc32)CC1	·	·	·	·	·	–	·	·	·
CC(C)(C)C1COc2ccccc2N1C(=O)c1ccccc1Cl (stereo unspecified)	–	–	–	–	8.9µM	–	·	·	·
CCCCCn1nc(C(=O)Nc2ccc(Br)cc2F)c2ccccc2c1=O	·	·	·	·	·	–	·	·	·
COc1ccc(OC)c(Nc2nc(NCC(C)C)nc3c2cnn3-c2ccccc2)c1	·	·	·	·	·	–	·	·	·
O=C(NC(Nc1nc2ccc([N+](=O)[O-])cc2s1)(C(F)(F)F)C(F)(F)F)c1cccnc1	?	–	?	–	?	–	–	–	13µM
Cc1ccc(-c2cc3c(n2-c2ccc(C(=O)O)cc2)CCCC3=O)cc1	?	–	–	–	–	–	–	–	35µM
Cc1ccc(C2=NN=C(NC(=O)CSc3nncn3C)SC2)cc1	32µM	–	–[0.307 µM]	–	–[0.307 µM]	–	–	–	45µM
Cc1cccc(Cn2cc(C(=O)Nc3ccc(S(N)(=O)=O)cc3)ccc2=O)c1	–	–	–	–	–	–	·	·	·
CCOc1ccc2[nH]c(=O)c(CN(Cc3cccs3)Cc3nnnn3C(C)(C)CC)cc2c1	–	–	11.2µM	–	?	–	·	·	·
Cc1cc(C(C)(C)C)oc1C(=O)NCCCNC(=O)c1oc(C(C)(C)C)cc1C	?	–	–	–	?	–	–	?	11.2µM
CC1CN(C(=O)c2ccccc2Nc2ccc(SC(F)F)cc2)CC(C)O1 (stereo unspecified)	–	–	–	–	–	–	·	·	·
COc1ccc(-c2csc(Nc3cccc4ccccc34)n2)cc1	·	·	·	·	·	–	·	·	·
O=C(COC(=O)c1ccccc1NCCO)NCCc1ccccc1	–	–	–	–	–	–	·	·	·
Cc1ccc(S(=O)(=O)CCc2nnc(NC(=O)CCl)s2)cc1C	?	–	–	–	–	–	–	–	32µM
CCN(C(=O)c1cc2c(=O)[nH]c3ccc(C)cc3c2s1)c1cccc(C)c1	20.7µM	–	–	–	–	–	–	–	22.4µM
O=S(=O)(c1ccc(NC(=S)N/N=C/c2cccc(Oc3ccccc3)c2)cc1)N1CCOCC1	?	–	–	–	–	–	–	–	?
O=C(NCCc1ccccc1)c1cc2ccccc2[nH]1	·	·	·	·	·	–	·	·	·
CC1(C)C2CC=C(/C=N/NC(=S)NC3CCCCC3)C1C2 (stereo unspecified)	·	·	·	·	·	–	·	·	·
O=[N+]([O-])c1ccc(CN2CCOCCOCCN(Cc3ccc([N+](=O)[O-])cc3)CCOCC2)cc1	–	–	–	–	10µM	–	·	·	·
CCOc1ccc(S(=O)(=O)NCCc2ccccc2)cc1-c1nc(C)no1	·	·	·	·	·	–	·	·	·
COc1cc2c3c(c1)C1(C(=O)N3C(C)(C)C=C2C)C(C#N)=C(N)Oc2cc(O)ccc21 (stereo unspecified)	29.3µM	–	–	–	?	–	–	–	15.8µM
Cc1cccc(S(=O)(=O)N2CCN(c3ccc(N4CCOCC4)nn3)CC2)c1	·	·	·	·	·	–	·	·	·
COC(=O)c1ccc(COc2ccccc2/C=N/O)cc1	·	·	·	·	·	–	·	·	·
Cc1nc2sc3c(c2c2nc(C(=O)NCc4ccncc4)nn12)CC(C)(C)OC3	·	·	·	·	·	–	·	·	·
CC(OC(=O)CCNC(=O)OC(C)(C)C)C(=O)c1ccccc1 (stereo unspecified)	·	·	·	·	·	–	·	·	·
